Source: PubChem BioAssay AID1159580 (chemical genetic matrix, 2015)
Hit rate of the full screen: of about 5,500 compounds, about 2,000 (36%) were called active. Another 18% or so got no clear call; they are omitted. Rule as the data show it: active = normalized growth mostly below about 0.91 (no sharp cut-off); inconclusive = no clear call, values can overlap the other calls; inactive = mostly above about 0.92. Some of the results follow.

Assay: chemical genetic growth profiling, strain panel (AID 1159580);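 also: tested at 20 µM; growth read once vehicle control cultures reached saturation at 30 °C; 1 = growth at the plate median or of vehicle wells; lower values mean less growth of the strain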
Conditions: S. cerevisiae deletion strains, growth OD

Measured: normalized growth

O=C(NOC(=O)c1ccccc1)c1ccccc1
active: locus YAR019C, strain CDC15, active compounds read low 0.0906 | locus YBL105C, strain PKC1, active compounds read low 0.0874 | locus YBR135W, strain CKS1, active compounds read low 0.0902 | locus YBR136W, strain MEC1, active compounds read low 0.0871 | locus YBR160W, strain CDC28, active compounds read low 0.091 | locus YDL017W, strain CDC7, active compounds read low 0.0875 | locus YDL028C, strain MPS1, active compounds read low 0.0868 | locus YDL101C, strain DUN1, active compounds read low 0.102 | locus YDL108W, strain KIN28, active compounds read low 0.0859 | locus YDL132W, strain cdc53, active compounds read low 0.0913 | locus YDL214C, strain PRR2, active compounds read low 0.0898 | locus YDR052C, strain DBF4, active compounds read low 0.0867 | locus YDR054C, strain cdc34, active compounds read low 0.0943 | locus YDR226W, strain ADK1, active compounds read low 0.0848 | locus YDR477W, strain SNF1, active compounds read low 0.0987 | locus YER123W, strain YCK3, active compounds read low 0.0956 | locus YER133W, strain GLC7, active compounds read low 0.0938 | locus YFL009W, strain cdc4, active compounds read low 0.093 | locus YFL029C, strain CAK1, active compounds read low 0.089 | locus YFR003C, strain YPI1, active compounds read low 0.0861 | locus YFR019W, strain FAB1, active compounds read low 0.101 | locus YFR028C, strain CDC14, active compounds read low 0.0859 | locus YGR040W, strain KSS1, active compounds read low 0.103 | locus YGR052W, strain FMP48, active compounds read low 0.111 | locus YGR092W, strain DBF2, active compounds read low 0.104 | locus YHR030C, strain SLT2, active compounds read low 0.114 | locus YHR079C, strain IRE1, active compounds read low 0.112 | locus YHR082C, strain KSP1, active compounds read low 0.153 | locus YHR205W, strain SCH9, active compounds read low -0.00347 | locus YIL147C, strain SLN1, active compounds read low 0.0859 | locus YJL095W, strain BCK1, active compounds read low 0.107 | locus YJL128C, strain PBS2, active compounds read low 0.097 | locus YJL157C, strain FAR1, active compounds read low 0.0897 | locus YJR016C, strain ILV3, active compounds read low 0.0894 | locus YJR066W, strain TOR1 (second series), active compounds read low 0.0928 | locus YJR066W, strain TOR1, active compounds read low 0.133 | locus YKL048C, strain ELM1, active compounds read low 0.111 | locus YKL067W, strain YNK1, active compounds read low 0.0892 | locus YKL101W, strain HSL1, active compounds read low 0.103 | locus YKL193C, strain SDS22, active compounds read low 0.0889 | locus YKL203C, strain TOR2, active compounds read low 0.097 | locus YLR113W, strain HOG1, active compounds read low 0.138 | locus YLR133W, strain CKI1, active compounds read low 0.0893 | locus YLR403W, strain SFP1, active compounds read low 0.00282 | locus YML070W, strain DAK1, active compounds read low 0.109 | locus YMR001C, strain CDC5, active compounds read low 0.0891 | locus YMR205C, strain PFK2 (second series), active compounds read low 0.0877 | locus YMR277W, strain FCP1, active compounds read low 0.0919 | locus YNL006W, strain LST8, active compounds read low 0.0825 | locus YNL020C, strain ARK1, active compounds read low 0.0971 | locus YNL161W, strain CBK1, active compounds read low 0.0976 | locus YNL183C, strain NPR1, active compounds read low 0.109 | locus YNL207W, strain RIO2, active compounds read low 0.0878 | locus YNL222W, strain SSU72, active compounds read low 0.0863 | locus YNL307C, strain MCK1 (second series), active compounds read low 0.112 | locus YOL078W, strain AVO1, active compounds read low 0.0891 | locus YOL136C, strain PFK27, active compounds read low 0.0994 | locus YOR061W, strain CKA2, active compounds read low 0.0894 | locus YOR119C, strain RIO1, active compounds read low 0.108 | locus YOR231W, strain MKK1, active compounds read low 0.111 | locus YOR329C, strain SCD5, active compounds read low 0.0866 | locus YPL031C, strain PHO85, active compounds read low 0.102 | locus YPL153C, strain RAD53, active compounds read low 0.0967 | locus YPL204W, strain HRR25, active compounds read low 0.1 | locus YPL209C, strain IPL1, active compounds read low 0.0841 | locus YPL256C, strain CLN2, active compounds read low 0.167 | locus YPR025C, strain CCL1, active compounds read low 0.091 | locus YPR106W, strain ISR1, active compounds read low 0.0869 | locus YPR111W, strain DBF20, active compounds read low 0.09 | strain NNK1, active compounds read low 0.0922 | strain TSCII, active compounds read low 0.0892
